Activity calls are given as the source filed them.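 Rule for the calls: active = GFP response vs DMSO above 150% with enough events counted; inconclusive = fewer than 70 events counted for a yeast strain; inactive = the rest.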
Test: MEP2-GFP expression modulation in yeast, confirmation, flow cytometry, third cherry pick, S. cerevisiae (AID 504321);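 note: median per-cell GFP fluorescence by flow cytometry across all yeast cells; ratio of sample to DMSO median GFP so 100% equals the DMSO level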
Conditions: S. cerevisiae MEP2-GFP strain, 3 h, at 10 µM, hits give high values

| Structure (SMILES) | GFP response vs DMSO |
| --- | --- |
| O=C(O)c1ccccc1-c1ccccc1C(=O)Nc1ccc(-c2nc3cc(Cl)ccc3o2)cc1 | 116% (inactive) |
| Cc1ccc(C(=O)/C=C/Nc2cccc(O)c2)cc1 | 116% (inactive) |
| COc1ccc(NC(=O)ON=C2c3ccccc3-c3ccccc32)cc1 | 105% (inactive) |
| CC(C)Nc1ncnc2ccc(Br)cc12 | 112% (inactive) |
| CSc1nc(S(C)(=O)=O)nc2[nH]c(=O)[nH]c12 | 110% (inactive) |
| O=C(N/N=C/c1ccccc1F)c1cccc2ccccc12 | 108% (inactive) |
| Nc1ncnc(Nc2cc(Cl)cc(Cl)c2)c1[N+](=O)[O-] | 108% (inactive) |
| C[n+]1cccc2cccc([O-])c21 | 116% (inactive) |
| Cc1cccc(C)c1Nc1ncnc(N)c1[N+](=O)[O-] | 103% (inactive) |
| O=C1c2ccccc2C(=O)c2c1cccc2N(CCO)CCO | 108% (inactive) |
| COc1cccc2c(=O)c(C(=O)O)c[nH]c12 | 116% (inactive) |
| CSc1ccccc1OCc1cc(C(=O)N2CCN(C)C(c3ccccc3)C2)no1 (stereo not given) | 103% (inactive) |
| O=C(O)c1ccc2cccc(O)c2n1 | 110% (inactive) |
| OCc1ccc(O)c2ncccc12 | 99% (inactive) |
| CCC(C)Nc1nc(N)c([N+](=O)[O-])c(Nc2ccccc2OC)n1 (stereo not given) | 114% (inactive) |
| CCc1sc(C(=O)Nc2nc(-c3ccccn3)cs2)cc1C | 114% (inactive) |
| Nc1nc(NCCOCCO)nc(Nc2cccc(F)c2)c1[N+](=O)[O-] | 108% (inactive) |
| COC(=O)COc1c(Cl)cc(Cl)c2ccc(C)nc12 | 118% (inactive) |
| CCN(CC)c1ncnc2ccc(Br)cc12 | 114% (inactive) |
| Oc1c(Br)cc(Br)c2cccnc12 | 189% (active) |

Source: PubChem BioAssay AID504321 (NMMLSC, 2011)
